Experimental findings from PubChem BioAssay are described below.

This test is described as follows: probe aLefty1 binding on compound microarray – biochemical, small-molecule microarray, 635/667 nm fluorescence, primary screen (AID 1153).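 Further: score merges spot fluorescence with signal-to-noise ratio from the scanned slide images.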 Conditions: higher = more signal.
For `COCCCNC(=O)[C@@]1(Sc2ccc(C)cc2)CC(=O)N(Cc2ccccc2)[C@@H]1c1ccc(CO)cc1I`, the composite z-score amounted to 0.337. For `COC(=O)[C@H](C)NC(=O)CCC1CC(OC(=O)NCCc2ccc(F)cc2)CC2(CCCC(COC(=O)NCC(c3ccccc3)c3ccccc3)O2)O1` (stereo not given in full) the value was -0.194; for `COc1ccccc1CN1C(=O)c2ccccc2[C@@H](C(=O)NCC(F)(F)F)[C@@H]1c1ccc(CO)cc1`, -0.242; for `Cc1cc2c(c(=O)o1)[C@H](O)[C@H]1O[C@H]1C2=O`, -0.237. For `CCN(CC)c1ccc(N2CC=CC34O[C@@H]5/C=C\CCC(C)OC(=O)C5[C@H]3C(=O)N(CCCO)[C@@H]4C2=O)cc1` (stereo not given in full) the value was -0.191. For `O=C1O[C@@H](c2ccccc2)[C@@H](c2ccccc2)N2[C@@H](c3ccccc3OCCO)[C@]3(C(=O)Nc4ccc(C#CCCO)cc43)[C@@H](C(=O)O)[C@H]12` the value was 1.66; for `COc1ccc([Si](C)(C)[C@@H]2[C@@H](CC(=O)N3CCC[C@H]3CO)O[C@]3(C(=O)N(Cc4cccc(N5CCC5=O)c4)c4ccccc43)[C@H]2C)cc1`, 0.792. For `CC(C)(C)N1CC=CC23O[C@@H]4C=CCCOC(=O)C4[C@H]2C(=O)N(CCCCCO)[C@@H]3C1=O` (stereo not given in full), the composite z-score was determined as 0.0919. `COc1cccc([C@@H]2Oc3ccc(Br)cc3C(=O)[C@H]2O)c1` yielded a composite z-score of -0.0464.

As for `CO[C@H]1COC(=O)[C@@H]2CCCN2C(=O)CC=C[C@@H](C)[C@H](OC)COC(=O)CC=C[C@@H]1C`, the composite z-score was -0.0974. For `CC(CCN1CCc2nc(-c3ccccc3)c(-c3ccccc3)cc2C1)=NO[C@H](C)c1cn([C@@H]2COC[C@H]2O)nn1` the value was 0.0026. In the case of `COC(=O)[C@H]1COC(c2ccc(OCCCO)cc2)=N1`, the composite z-score was 0.245. `O=C1[C@H]2[C@H]3[C@H](O)[C@H](O)CC(=NOC[C@@H](O)COCc4ccco4)[C@H]3CC[C@H]2C(=O)N1Cc1ccc2c(c1)OCO2` displayed a composite z-score of -0.147.

As to `CC[C@@H](c1ccccc1)n1c(=O)n2n(c1=O)[C@H]1[C@H](O)[C@@H]3O[C@@H]3C(=NOCC=C(C)CCC=C(C)C)[C@H]1CC2`, the composite z-score was -0.241.

`C[C@@H](c1ccccc1)N1C(=O)[C@H]2[C@H]3[C@H](O)[C@H](O)CC(=NOC[C@@H](O)COCc4ccco4)[C@@H]3CC[C@H]2C1=O` displayed a composite z-score of -0.147.

As to `CO[C@H]1O[C@H](CO)[C@@H](OC(=O)Nc2ccc3c(c2)OCO3)[C@H](OC(=O)Nc2ccccc2-c2ccccc2)[C@@H]1OC(=O)Nc1ccccc1-c1ccccc1`, the composite z-score was determined as 0.298. Regarding `NCCCCCNC(=O)[C@@H]1C[C@@H]2C(=O)N3CCC[C@H]3C(=O)N2[C@@H]1c1cccc(OCCO)c1`, the composite z-score was determined as 1.55.

In turn, `C[C@@H]1C=CCC(=O)OC[C@H](C)C(=O)N2CCC[C@H]2C(=O)OC1` gave a composite z-score of -0.384. In turn, `CCCC=C(CCC)[C@@H](NC(=O)c1ccc(-c2ccccc2)cc1)c1ccc(C(=O)OC)cc1` gave a composite z-score of 0.547.

`CCOC(=O)[C@H](Cc1ccccc1)NC(=O)CCC1CC(OC(=O)NCc2ccc3c(c2)OCO3)CC2(CCCC(COC(=O)NCC3CCCCC3)O2)O1` (stereo not given in full) came in with a composite z-score of 0.171. Regarding `COc1ccc(COC(=O)NN=C2C[C@@H](O)[C@@H](O)[C@@H]3[C@@H]4C(=O)N(c5ccc(F)cc5F)C(=O)[C@@H]4CC[C@@H]23)cc1`, the composite z-score was found to be 0.235.

Turning to `CC(C)[C@@H](OCc1ccccc1)[C@H](C)C=NO[C@H](C)c1cn([C@H](CO)Cc2ccccc2)nn1`, the composite z-score is -0.448.

With `COC(=O)[C@H](C)NC(=O)CCC1CC(OC(=O)NCc2cccc3ccccc23)CC2(CCCC(COC(=O)NCCc3ccc(Cl)cc3)O2)O1` (stereo not given in full), the composite z-score is -0.375. In the case of `COc1ccc(-c2nc3c(c4c2C[C@H](C)OC4)CN(CCC(C)C)CC3)cc1` it was 0.0687; in that of `O=C(NN=C1C[C@@H](O)[C@@H](O)[C@@H]2[C@@H]3C(=O)N(c4cccc(Oc5ccccc5)c4)C(=O)[C@@H]3CC[C@H]12)OCc1ccccc1`, 0.0406. In the case of `CCOC(=O)CCN1C(=O)[C@H]2[C@H]3[C@H](O)[C@H](O)CC(=NNC(=O)OCc4ccc(OC)cc4)[C@@H]3CC[C@H]2C1=O` it was 0.0288; in that of `CCN1C(=O)[C@H]2[C@H]3[C@H](O)C=CC(=O)[C@@H]3CC[C@H]2C1=O`, -0.265; in that of `C=C(CCCC)C(=O)CC[C@@H](OC(C)=O)c1cccc(OCCO)c1`, -0.101. For `O=C1C[C@]2(c3ccc([N+](=O)[O-])cc3)C(=O)N(CCN3CCOCC3)c3cc(CO)ccc3[C@H]2N1CC12CC3CC(CC(C3)C1)C2` the value was 0.056. On to `[N-]=[N+]=NCc1ccccc1[C@@H]1OC(c2ccc(OCCCO)cc2)=N[C@]1(Cc1ccccc1)C(=O)N1CCOCC1`, for which the composite z-score amounted to 0.904.
